Z-score data for 26 molecules are collected here from PubChem BioAssay AID1628 (Sanford-Burnham Center for Chemical Genomics, 2009).

The whole screen tested about 190,000 compounds, of which about 930 (0.49%) were called active. This is one part of the list. Entries with a potency or affinity are not part of this list. Values without a mark were called inactive.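 Rule for the calls: active = z-score of insulin promoter reporter brightness in nuclei below -3 at 5 µM, with at least 500 cells counted; inconclusive = wells with under 500 cells, flagged as toxic or sparse; inactive = the rest.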

A short description of this assay: insulin promoter down-regulators in MIN6 cells, imaging, high-content screening, mouse beta cells (AID 1628). To be noted: MIN6 insulin promoter GFP reporter, at 5 µM, active compounds read low.
Take `CC(C)COC(=O)c1nnsc1NC(=O)Nc1ccccc1`: the z-score is -3.85 (active). The figure for `Cc1ccc(/C=C/C(=O)O)cc1S(=O)(=O)NCCO` is -4.14 (active).

On to `N#C/C(=C\C1=C(N2CCOCC2)C(=C/c2cccc([N+](=O)[O-])c2)/CC1)C(=O)Nc1ccccc1F`, for which the z-score is 3.07. For `CC1=C(C(=O)OCc2ccccc2)C(c2ccccc2)NC(=O)N1CCCCCC(=O)O` (stereo unspecified) the value was -5.52 (active); for `c1ccc2c(c1)oc1c(N3CCN(Cc4ccc5c(c4)OCO5)CC3)ncnc12`, -6.44 (active). For `CCOC(=O)N1CCC(NC2CCCCCCC2)CC1` the value was 0.8; for `CCCCc1c(C)nn(-c2nnc3c4ccccc4n(CC)c3n2)c1C`, -3.04 (active); for `CC(C)N1CCc2c(sc(NC(=O)c3cc4cc([N+](=O)[O-])ccc4s3)c2C(N)=O)C1`, 7.47.

On to `CCOC(=O)CNC(=O)c1cn(C)c(=O)c2cc(OC)c(OC)cc12`, for which the z-score was 3.18. For the molecule `O=C(OCCN1C(=O)c2cccc3c(N4CCOCC4)ccc(c23)C1=O)c1ccc(Cl)cc1Cl`, the z-score was 3.13.

Regarding `N#C/C(=C/c1ccc(O)c([N+](=O)[O-])c1)C(=O)Nc1ccccc1`, the z-score is 1.31. The figure for `CCCCn1nc(-c2ccccc2)c2nc3ccccc3nc21` is 3.11. As to `Cc1ccc(-c2cc(-c3ccco3)c3c(N)c(C(=O)NN)oc3n2)cc1`, the z-score was 3.03. On to `COCCn1c(C)cc(C(=O)CSc2ncnc3sc4c(c23)CCC4)c1C`, for which the z-score is -8.03 (active). With `O=c1c(-c2ccccc2)coc2cc(O)ccc12`, the z-score was 0.33. The figure for `Cc1cc(C(=O)NCC(=O)OCC(=O)N2CCCCCC2)ccc1[N+](=O)[O-]` is -3.78 (active); for `c1csc(-c2ccnc3ncnn23)c1` it is -4.89 (active); for `COc1c2ccoc2nc2c(OC)c(O)ccc12` it is -0.14. As for `CCc1ccc(NC(=S)NCC2CCCN2CC)cc1` (stereo unspecified), the z-score is 3.74.

As to `COCc1c(C(=O)OCC(=O)c2c(N)n(CC(C)C)c(=O)n(C)c2=O)oc2ccccc12`, the z-score was -4.37 (active).

For `Cc1sc2ncnc(N3CCCCC3C)c2c1C` (stereo unspecified), the z-score was -4.4 (active). In the case of `Clc1ccc(C[n+]2cc(-c3ccccc3)n3c2CCCCC3)c(Cl)c1`, the z-score was -5.27 (active). The figure for `O=C(/C=C/c1ccco1)NC(=S)Nc1ccccc1N1CCCC1` is 3.08; for `COc1ccc(CCNC(=O)c2cnc3scc(C)n3c2=O)cc1OC` it is 0.78. For `C=CCN1C(=O)/C(=C/c2ccc(N(C)C)cc2)S/C1=N\c1nnc(CC)s1` the value was 14.1. For `Cc1nc2ccccn2c1-c1csc(NCc2ccco2)n1` the value was -9.7 (active).
